Experimental data reported in PubChem BioAssay (NCATS).
Inconclusive results are not listed. Active and inactive are the calls of the source. Calls come from the whole dose curve; as a rule, active = well fitted cell-killing curve with a large enough effect; inconclusive = small, poorly fitted or top-dose-only effect, or effect the other way; inactive = no such curve, though single readings can be large or run the other way.

Experiment: Quantitative High-Throughput drug screen in 47 multiple myeloma cell lines against the NCATS MIPE library collection: MMM1_PLB cell viability assay (AID 1918976); note: nearly all actives have a fitted effect of over 35% in size
Details: MMM1 myeloma cells viability, CellTiter-Glo, 48 h; series mostly up to 45.8 µM
Summary of the method: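 ATP-based luminescence (CellTiter-Glo, 5 min RT incubation) quantified surviving cells following two days' treatment with MIPE 4.0 agents at 37 °C, 5% CO2.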
Potency is the fitted concentration of half-maximal effect.

Row | SMILES | Potency
1 | CCCn1c(=O)c2[nH]c(C34CC5CC3C[C@@H](C5)C4)nc2n(CCC)c1=O | 18.7 µM (active)
2 | COc1ccc(-c2ccc3c(N4CCOC[C@H]4C)nc(N4CCOC[C@H]4C)nc3n2)cc1CO | 0.0105 µM (active)
3 | Cc1cc(SCc2sc(-c3ccc(C(F)(F)F)cc3)nc2C)ccc1OCC(=O)O | 5.26 µM (active)
4 | CCC(=O)N[C@H]1CC[C@H](C(=O)N(C)c2ccc(-c3nc4ccccc4o3)cc2)C1 | 14.8 µM (active)
5 | CCCCCCCc1ccc(CCc2cccc(O)c2C(=O)O)cc1 | 14.8 µM (active)
6 | CC[C@@H](C)[C@H](NC(=O)[C@H](CC1CCCCC1)NC(=O)c1ccno1)C(=O)N1CCC2(CCc3ccccc32)CC1 | 11.8 µM (active)
7 | O=C(Nc1ccc(F)c(C(F)(F)F)c1)Nc1nnc(-c2ccncc2)s1 | 5.26 µM (active)
